Screening results from PubChem.
Compounds with a hit are over-represented: about 1.5% of the library has one in this group of screens.
E coli Lon inh: E. coli protease La inhibition; purified E. coli Lon protease, fluorescence polarization; inhibition, % at 7.94 µM; 0.42% of 360,000 active; AID 602123; in the data active = inhibition above about 13%, passing the limit was not always enough;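 note: 0% = enzyme with probe and DMSO and 100% = no enzyme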
Bcl-xL primary: blocks human Bcl-xL binding to Bim BH3 peptide. Q07817. GST-Bcl-xL / FITC-Bim BH3 peptide fluorescence polarization. inhibition, % at 10.9 µM. 0.7% of 320,000 active;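 active = inhibition above the mean of all tested compounds plus 3 SD, cutoff set per campaign, cut at about 30% in these data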;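 note: 0% = DMSO wells and 100% = unlabeled Bim-BH3 peptide competitor; inhibitors lower millipolarization by displacing the labeled peptide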
MEX-5 binding: C. elegans MEX-5 TCR-2 RNA binding activity. MEX-5/FITC-TCR2 RNA binding, fluorescence polarization; active compounds read low. Q9XUB2. AID 1832. activity score (negative = inhibition of binding), % at 10 µM. 0.38% of 300,000 active;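 active = inhibition past about -25% in most replicates, and total fluorescence under double the plate's negative control median, limit read from the data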;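 note: 0% = DMSO and -100% = 5 µM competing unlabeled TCR2 RNA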
GLD-1 RNA inh: GLD-1-TGE RNA interaction inhibition (C. elegans) | Q17339 | purified GLD-1 + fluorescein TGE RNA, fluorescence polarization | inhibition, % at 5.96 µM | 0.44% of 320,000 active | AID 2280;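 active = percent inhibition above a per-plate cutoff, the plate mean of test compounds plus 3 SD, cut at about 30% in these data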;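 note: 0% = DMSO wells with GLD-1 and probe and 100% = wells lacking GLD-1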
Target sequence (Q17339 whole entry, looked up): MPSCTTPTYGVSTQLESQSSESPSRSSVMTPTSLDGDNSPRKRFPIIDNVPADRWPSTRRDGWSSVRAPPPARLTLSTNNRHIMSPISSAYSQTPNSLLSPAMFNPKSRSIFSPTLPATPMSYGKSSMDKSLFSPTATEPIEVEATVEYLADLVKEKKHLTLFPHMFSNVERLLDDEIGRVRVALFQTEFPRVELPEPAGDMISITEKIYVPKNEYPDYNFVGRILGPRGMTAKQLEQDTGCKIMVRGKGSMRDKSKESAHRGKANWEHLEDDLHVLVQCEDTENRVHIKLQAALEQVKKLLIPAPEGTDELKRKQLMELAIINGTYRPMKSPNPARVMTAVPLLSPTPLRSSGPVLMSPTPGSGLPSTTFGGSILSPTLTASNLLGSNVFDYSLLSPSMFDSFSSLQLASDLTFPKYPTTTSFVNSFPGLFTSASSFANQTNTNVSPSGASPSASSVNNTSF
MCL1 BIM primary: MCL1-BIM-BH3 interaction inhibition (human); Q07820; GST-MCL1 / FITC-Bim-BH3 fluorescence polarization; inhibition, % at 10.9 µM; 0.68% of 320,000 active;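 active = inhibition above the mean inhibition of all tested compounds plus 3 SD, set per campaign, cut at about 40% in these data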;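 note: 0% = DMSO wells and 100% = unlabeled Bim-BH3 peptide control; higher means more loss of mP so more displacement of Bim peptide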
EBV gp42 block: blocks Epstein-Barr virus glycoprotein 42 binding | Q1HVG2 | Fluorescence polarization binding assay, mP read-out | inhibition, % (tested at 21.74 µM) | 0.42% of 220,000 active | AID 1085; in the data active = inhibition above about 50%
GLD1 RNA confirm: GLD-1 TGE RNA interaction inhibition, confirmation; inhibition, % at 5.96 µM; shares compounds with GLD-1 RNA inh; GLD-1/FL-TGE RNA fluorescence polarization, biochemical; 10% of 550 active; AID 2459;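 active = average inhibition across triplicates above the hit cutoff set in the primary screen, cut at about 32% in these data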;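 note: 0% = GLD-1 with RNA probe and DMSO and 100% = wells lacking GLD-1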
Numbers without * were called inactive; x = no result given.

SMILES	E coli Lon inh	Bcl-xL primary	MEX-5 binding	GLD-1 RNA inh	MCL1 BIM primary	EBV gp42 block	GLD1 RNA confirm
O=[N+]([O-])c1cc([N+](=O)[O-])c(Oc2ccc(Br)cc2Br)cc1NN1CCCCC1	-13	-4	-1	100*	-7	x	-1
C=CCNC(=O)COC(=O)c1cccnc1Nc1ccccc1F	2	0	2	6	1	8	x
COc1cccc(OCCNc2cc(N3CCCCC3)ccc2[N+](=O)[O-])c1	-11	4	0	59*	3	-22	-3
CCc1ccc(C(O)(CC(C)C)C(CN2CCOCC2)c2ccccc2)cc1 (centres undefined)	-8	x	-2	x	x	x	x
CN1CCN(c2sc(S(C)(=O)=O)nc2S(=O)(=O)c2ccc(Cl)cc2)CC1	4	6	-4	-5	1	x	x
COc1cc(-c2nc3ccccn3c2/N=C/c2cccc(OC)c2O)ccc1O	4	-4	-1	-1	-3	-13	x
COc1cc(C(=O)OCC(=O)Nc2cccc(S(=O)(=O)N3CCOCC3)c2)ccc1OCC(C)C	-4	-2	-5	5	-7	x	x
CC[n+]1c(/C=C/N(C)c2ccccc2)oc2ccc(Cl)cc21	5	7	-3	-14	10	-17	x
COc1ccc(N2CC(C(=O)OCC(=O)Nc3cccc(C)c3C)CC2=O)cc1 (centres undefined)	-1	-1	-3	6	1	x	x
CC1(C)CC(=O)C/C(=N/NC(=O)COc2ccc3ccccc3c2Br)C1	4	5	-5	31*	14	x	1
COc1cccc(NC(=O)c2cccs2)c1	1	5	0	-1	10	4	x
CCN(CC)S(=O)(=O)c1ccc(N2CCCC2)c(NS(=O)(=O)c2ccc(F)cc2)c1	1	5	2	34*	12	-10	57*
COc1cc(NC(=O)c2cccs2)cc(OC)c1	7	7	3	52*	10	-18	-2
Cn1c(=O)c(/C=C/c2ccccc2)nc2ccccc21	13	35*	-2	41*	41*	15	1
Cc1cc2nc3n(c2cc1C)CC1CC(C(=O)NCc2cccc(C(F)(F)F)c2)N(C)C31 (centres undefined)	-1	1	1	9	1	-10	x
NC(=O)c1ccccc1NC(=O)/C=C/c1ccc(Cl)cc1	-10	1	-1	56*	5	-10	-5
CCN(CC)C(=O)CSc1nnc2nnc3cc(C)ccc3n12	40	28	-4	42*	32	31	23
Nn1c(COc2ccccc2F)nnc1SCC(=O)NCC1CCCO1 (centres undefined)	3	x	x	x	x	x	x
CCc1ccc(C(=O)CCC(=O)Nc2cccc(S(=O)(=O)N3CCCCC3)c2)cc1	3	x	x	x	x	x	x
COc1cc(/C=C/C(=O)O)ccc1O	-7	4	0	1	0	x	x
COc1ccc2nc(N3CCCCC3)c(C#N)cc2c1	-2	32*	-21	46*	27	58*	65*
O=[N+]([O-])c1ccc2nc(-c3cccnc3)[nH]c2c1	0	1	-4	8	-5	x	x
CCOC(=O)CC1=C(C(=O)OCC)C(c2ccc(C)o2)C(C#N)=C(N)O1 (centres undefined)	11	37*	-19	34*	31	-6	7
CC(=O)Nc1ccc2nc3ccccc3nc2c1	13	59*	-18	48*	50*	48	34*
O=C(Cc1cn(Cc2cccc(Cl)c2)c2ccccc12)N1CCCC1	0	3	0	54*	4	-1	-5
Cc1ccc[n+](-c2nc([O-])sc2/C=N/Nc2ccc([N+](=O)[O-])cc2)c1	19	42*	-12	39*	40*	33	39*
O=C(Nc1cccnc1)OC1CCCC1	-7	1	-2	2	-3	-11	x
Nc1c(C(=O)OCC(=O)Nc2cccc([N+](=O)[O-])c2)[nH]c(=O)[nH]c1=O	14	x	x	33*	x	x	14
